According to PubChem BioAssay (NCATS):
Records with an inconclusive call do not appear. A call without a number means that no potency is given here. Calls of active or inactive are those of the source. The call rests on the fitted dose curve; in most records, active means well fitted inhibition curve with a large enough effect; inconclusive means small, poorly fitted or top-dose-only effect; inactive means flat fitted curve, though single readings scatter.
Potency means the concentration at half of the fitted maximal effect.

These compounds were tested against Lysine-specific demethylase 5B (Homo sapiens) (UniProt Q9UGL1) (assay: Optimization screen for KDM5B Histone Demethylases FDH coupled qHTS against the LOPAC library (AID 1347166)). Conditions: KDM5B demethylation, FDH-coupled NADH fluorescence (FDH is formaldehyde dehydrogenase); series mostly up to 57.5 µM.
Chain of Lysine-specific demethylase 5B (Homo sapiens) (Q9UGL1 whole entry, looked up): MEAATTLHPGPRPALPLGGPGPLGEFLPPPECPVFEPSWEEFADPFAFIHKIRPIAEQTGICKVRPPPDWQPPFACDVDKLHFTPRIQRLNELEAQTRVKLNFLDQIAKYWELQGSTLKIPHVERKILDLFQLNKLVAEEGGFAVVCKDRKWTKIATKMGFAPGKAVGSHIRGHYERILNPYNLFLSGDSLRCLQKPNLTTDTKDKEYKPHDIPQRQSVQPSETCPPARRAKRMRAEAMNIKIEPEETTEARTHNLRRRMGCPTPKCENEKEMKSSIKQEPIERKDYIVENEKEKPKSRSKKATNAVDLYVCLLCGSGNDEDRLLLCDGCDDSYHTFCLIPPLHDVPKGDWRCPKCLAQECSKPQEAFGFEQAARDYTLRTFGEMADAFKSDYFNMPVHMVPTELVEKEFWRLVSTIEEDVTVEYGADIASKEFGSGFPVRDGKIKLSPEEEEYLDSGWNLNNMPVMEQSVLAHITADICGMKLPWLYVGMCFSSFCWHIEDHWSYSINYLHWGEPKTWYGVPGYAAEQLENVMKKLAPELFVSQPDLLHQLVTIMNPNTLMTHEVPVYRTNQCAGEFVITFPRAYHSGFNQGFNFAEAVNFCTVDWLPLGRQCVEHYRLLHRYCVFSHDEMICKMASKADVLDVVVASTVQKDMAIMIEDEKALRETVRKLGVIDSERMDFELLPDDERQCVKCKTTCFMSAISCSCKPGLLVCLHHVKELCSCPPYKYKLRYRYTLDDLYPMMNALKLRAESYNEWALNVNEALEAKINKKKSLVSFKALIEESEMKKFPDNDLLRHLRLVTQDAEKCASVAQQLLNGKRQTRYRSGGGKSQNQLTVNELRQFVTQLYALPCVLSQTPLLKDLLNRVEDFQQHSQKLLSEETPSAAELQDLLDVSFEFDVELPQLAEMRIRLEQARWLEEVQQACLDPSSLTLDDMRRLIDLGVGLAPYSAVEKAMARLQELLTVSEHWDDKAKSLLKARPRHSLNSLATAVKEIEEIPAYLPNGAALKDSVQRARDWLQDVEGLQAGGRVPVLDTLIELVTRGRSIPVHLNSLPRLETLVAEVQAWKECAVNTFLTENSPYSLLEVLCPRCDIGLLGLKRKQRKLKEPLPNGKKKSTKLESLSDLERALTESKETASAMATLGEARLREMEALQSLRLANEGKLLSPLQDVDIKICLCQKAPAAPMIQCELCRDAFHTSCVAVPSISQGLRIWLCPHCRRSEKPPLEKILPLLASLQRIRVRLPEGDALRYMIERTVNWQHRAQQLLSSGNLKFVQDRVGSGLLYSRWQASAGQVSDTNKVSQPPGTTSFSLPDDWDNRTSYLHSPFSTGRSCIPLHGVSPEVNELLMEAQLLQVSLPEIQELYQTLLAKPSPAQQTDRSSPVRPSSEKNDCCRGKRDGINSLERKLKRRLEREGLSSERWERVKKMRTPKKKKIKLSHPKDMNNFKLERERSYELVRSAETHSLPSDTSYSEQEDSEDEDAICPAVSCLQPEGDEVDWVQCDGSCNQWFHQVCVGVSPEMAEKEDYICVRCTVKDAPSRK
Outline: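 KDM5BDeltaAP (200nM final) in 50mM HEPES pH 7.5, 0.01% Tween-20 was preincubated with compound for 10 min at room temperature. A substrate mix of 12.5uM H3K4Me3, 25uM a-ketoglutarate, ascorbate, Fe2+, NAD+ and formaldehyde dehydrogenase was then added. NADH fluorescence (340/450 nm) was read initially and after 30 min.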
In the case of `NCCCNCCSP(=O)(O)O`, the Potency is reported as “inactive”. In the case of `CCOC(=O)c1cnc2c(cnn2CC)c1NN=C(C)C`, the Potency is reported as “inactive”. With `C[C@]12C=CC(=O)C=C1CC[C@H]1[C@@H]3C[C@@H](O)[C@](O)(C(=O)CO)[C@@]3(C)C[C@H](O)[C@@]12F` the Potency was “inactive”. `Nc1nc(N)c2nc(-c3ccccc3)c(N)nc2n1` was tested, and the Potency was 39.8 µM (active).
